Assay results as given in ChEMBL document CHEMBL3988442, “University of Dundee, Small-Polar-MMV Screening Library” (2021).
In all, about 48,000 compounds went through this assay and about 13,000 (27%) showed an effect of 50% or more. The list shows a part of the results.

System: Wolbachia pipientis
Assay: Anti-Wolbachia Cell-Based Screen
Type: functional
Set-up: scale not given: in the data most compounds retested in dose-response had high values
Details: 5 µM

SMILES	Percent Effect
CNc1nc(CNC(=O)Nc2ccccc2OC(C)C)cs1	-5.433%
c1nc2c(c(N3CCCC(Cn4cncn4)C3)n1)CCC2 (stereo not given)	-15.31%
CCN(CC1CCCO1)C(=O)CSCC(=O)Nc1ccc(C)cc1 (stereo not given)	18.9%
COc1ncc(CN2CC[C@@](C)(O)[C@H](Oc3cccc(F)c3)C2)cn1	2.732%
COc1ccc(C(C)Nc2ncc(C(N)=O)cc2Cl)cc1F (stereo not given)	-11.64%
CC(Cn1cccn1)NC(=O)Nc1ccc(F)cc1 (stereo not given)	5.847%
Cc1cc(C)n(CC(C)CNC(=O)N(C)Cc2cc(C)on2)n1 (stereo not given)	9.156%
O=C(c1cccs1)N1CCC(Cn2nc(-c3ccco3)ccc2=O)CC1	-6.925%
Cc1cc(CN2C[C@@H](C)[C@@]3(CCN(C)C3=O)C2)oc1C.O=C(O)C(F)(F)F	2.821%
O=C(Nc1c(F)cccc1F)N1CC(c2nc(C3CC3)no2)C1	16.35%
O=C(O)C(c1cccc2c1OCC2)N1CCC(N2CCCC2)CC1 (stereo not given)	-6.638%
CN1CCN(CC[C@@H]2CC[C@H](O)[C@@H](C(=O)Nc3ccccc3)O2)CC1	-5.857%
COC(=O)c1ccc2nc(CO[C@H]3CN(CC4CC4)C[C@H]3F)[nH]c2c1	5.552%
CCN1CCN(S(=O)(=O)N2CCCC2)[C@H]2CS(=O)(=O)C[C@H]21	-2.731%
CC(C)N[C@@H]1CO[C@H](CNC(=O)Nc2ccccc2)[C@H]1O	-15.53%
CCC(=O)N1CCC2(CC1)CC(N1CCOCC1)c1cc(C)ccc12.O=C(O)C(F)(F)F (stereo not given)	0.6162%
Cc1ncc(CNC(C)(C)CO)c2cc(C(=O)c3ccc(Br)cc3)oc12	82.9%
O=C1C(Sc2cnn[nH]2)CCCN1c1ccccc1F (stereo not given)	-1.507%
CC/C(C)=C/CCN1CCN(C)C2(CCNC(=O)CC2)C1 (stereo not given)	-7.249%
Nc1nc(CNc2nccc(CCC(F)(F)F)n2)cs1	0.6104%
O=C(C1CCCO1)N1CC[C@@H]2CN(Cc3ccccc3)S(=O)(=O)[C@@H]2CC1 (stereo not given in full)	-10.05%
Cc1noc(CN2CCN(CCO)CC2)n1	-2.451%
CCn1ncnc1C(C)Nc1cc(C)c2ccc(SC)cc2n1 (stereo not given)	-5.818%
COCCn1ccnc1C1CCCN(c2ncnc3c(C)csc23)C1 (stereo not given)	-8.002%
Cc1cccc(Cc2nc3c([nH]2)CCCNC3=O)c1	-1.705%

SMILES	Percent Effect
CNC(=O)Cn1cc(C#N)c(=O)c2cc(Br)ccc21	-8.636%
COC(=O)c1ccc(CNCc2ccn(C)n2)cc1	138.6%
COCC1CC2(CCN(C(=O)c3ccccc3C)CC2)CN1C(C)C.O=C(O)C(F)(F)F (stereo not given)	101.7%
CC(NS(C)(=O)=O)C(=O)N(C)Cc1cnn(-c2ccc(F)cc2)c1 (stereo not given)	-5.663%
CN1CCN(c2ncc3c(c2C(=O)O)CCN(C2CCOC2)C3)CC1.O=C(O)C(F)(F)F.O=C(O)C(F)(F)F (stereo not given)	2.308%
N#Cc1ccc(CN2CCCCC2Cn2cncn2)cc1 (stereo not given)	10.73%
CNC(=O)c1cc2c(nc1NCC1CC1)CCN(c1ccncn1)CC2.O=C(O)C(F)(F)F	-1.556%
COc1cc(C)sc1C(=O)NCCNc1ccccc1	-4.959%
CCOCCN1CCN(Cc2cccc(C(=O)N(C)C)c2)CC1	-1.534%
COc1ccc(OC)c(CNc2nnc(C(C)(C)C)o2)c1	112.6%
CN1CC2(CCCN(Cc3cccc(Oc4ccccc4)c3)C2)OC1=O (stereo not given)	123.2%
Cc1ccsc1CN1CC[C@H]2OCC[C@@]2(C(=O)N2CCCO2)C1.O=C(O)C(F)(F)F	103.7%
Cc1oc(-c2ccco2)nc1CC(=O)N1CCC(CCO)C1 (stereo not given)	7.972%
COCCOc1ncccc1C(=O)N1CCCC1Cn1cc(C)cn1 (stereo not given)	71.82%
CC(C)(C)[S+]([O-])CCNC(=O)c1csc(NC2CC2)n1 (stereo not given)	7.627%
CSc1[nH]c(=O)c(C(=O)N2CCCC2C2CCCC2)cc1C#N (stereo not given)	90.55%
Cn1c(=O)oc2ccc(NC(=O)N3CCOCC3)cc21	0.8661%
O=C1CN(C(=O)CSC2CCCc3ccccc32)CCN1 (stereo not given)	-8.523%
CCc1cn[nH]c1C1CCCN(C(=O)c2ncoc2C(C)C)C1 (stereo not given)	0.179%
Cc1ccc(CC(=O)N2C[C@@H](CN(C)C)[C@@H](CO)C2)cc1C	-3.019%
CCn1ccc(NC(=O)CCc2c(C)nn(C)c2C)n1	89.06%
Cc1cccc(-c2noc(CN3CC(n4cc(C)cn4)C3)n2)c1	6.599%
CN(Cc1ccsc1)Cc1ccc(C2CCCCO2)o1 (stereo not given)	10.63%
Clc1ccc(-c2cnc(CNC3CCc4ncnn4C3)o2)cc1 (stereo not given)	-3.633%
COCC(=O)NC[C@]12COC[C@H]1CN(Cc1ccc3c(c1)OCO3)C2.O=C(O)C(F)(F)F	110%

SMILES	Percent Effect
O=C(C1CCOC1)N1CCN(Cc2ccncc2)c2ncccc2C1 (stereo not given)	109.7%
Cc1ccccc1CCC1CCCN(Cc2nnc(-c3ccco3)o2)C1 (stereo not given)	85.71%
CCOCCn1nc(C)cc1C(=O)N1CC[C@](O)(CC)[C@H](O)C1	-19.56%
COc1ccc(CN2CCC(c3nnc(-c4scnc4C)o3)CC2)cc1	115.7%
Cc1ccc(CNc2n[nH]c(C)n2)cc1	101.1%
CNCc1cc(F)ccc1Oc1ccc(F)cc1F	116%
CO[C@@H]1CC[C@@H](N(C)C(=O)COc2ccc(F)cc2)[C@H]1O	-1.969%
Cc1cccc(N2CCN(C(=O)CN3CCC(C(N)=O)CC3)CC2)c1	3.313%
C=C(C)COc1ccccc1C(=O)NCCc1nncn1C	-0.8083%
CC(NC(=O)OC(C)(C)C)c1nnc(S(=O)(=O)Cc2ccc(Cl)cc2)o1 (stereo not given)	137.4%
Cc1cc(NC(=O)CCNC(C)(C)c2nc(C)c(C)s2)no1	-5.204%
CCCN(Cc1nccn1C)C(=O)c1cnn[nH]1	-16.97%
CC(C)C(O)C(=O)N1CCC2(CC1)c1nc[nH]c1CCN2S(C)(=O)=O (stereo not given)	-6.881%
CC(C)Nc1cccc(C(=O)NCC(O)c2ccc(F)cc2F)c1 (stereo not given)	1.201%
CN(C)Cc1nnc(C2CCCN(c3nccc4ccccc34)C2)n1C (stereo not given)	5.407%
CCC(Cn1ccnc1)n1cnc2scc(C)c2c1=O (stereo not given)	110.7%
CC(OCC1CC1)C(=O)N1CCCN(c2cccnn2)CC1 (stereo not given)	-4.711%
Cc1nc[nH]c1CN(Cc1ccccc1)Cc1nccs1	10.51%
Cc1cccc(Nc2nccnc2C2CCCN2CC(N)=O)n1 (stereo not given)	127.5%
Cc1nc2[nH]cc(C(=O)N3CCCCC3c3ccc(F)cc3)c(=O)n2n1 (stereo not given)	-1.637%
COCCC(=O)N1CCCCC1c1ccc(F)cc1 (stereo not given)	-2.369%
O=C(c1cnc(OCC(F)(F)F)c(Cl)c1)N1CCc2ccc(O)cc2C1	-3.134%
CN(C)c1ncccc1C(=O)N1CCCC1Cn1cccn1 (stereo not given)	111.6%
Cc1cc(C(=O)NCCC2CCN(C)CC2)ccc1N(C)S(C)(=O)=O	-18.47%
COc1cc2cc(C(=O)N[C@@H](C)C(=O)O)n(C)c2c(OC)c1OC	6.023%
